PubChem BioAssay (Tox21)
Records with an inconclusive call do not appear. The source made the active and inactive calls. Unless noted, the call rests on the fitted dose curve; in most records, active means well fitted curve in the direction sought with a large enough effect in the repeat runs; inconclusive means weak or mixed curves; inactive means no such curve, though single readings can be large; an effect the other way counts as inactive or inconclusive.

Legend:
[1] = qHTS assay to identify small molecule antagonists of the estrogen related receptor (ERR) signaling pathway from Tox21 library - cell viability counter screen (AID 1224834); further: nearly all actives have a fitted effect of over 30% in size
Outline: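 Counter screen run in ERR cells (2,000 cells/well): cells pre-incubated 6 h, then treated with compounds for 17.5 h at 37 C. Fluorescence was read 30 min after CellTiter-Fluor addition.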

[2] = biological target: Luciferin 4-monooxygenase (Photinus pyralis) (UniProt P08659); assay: qHTS assay to identify small molecule inhibitors of firefly luciferase (AID 1224835); further: nearly all actives have a fitted effect of over 25% in size
Outline: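 Biochemical qHTS: compounds run as interplate titrations against purified firefly enzyme, with D-luciferin and ATP each at its KM concentration. Light output recorded by CCD imaging.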

[3] = qHTS assay to identify small molecule antagonists of the constitutive androstane receptor (CAR) signaling pathway - cell viability counter screen (AID 1224837); further: nearly all actives have a fitted effect of over 45% in size
Outline: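 CITCO at 50 nM final was added alongside compounds (15 concentrations) to double-stable hCAR/CYP2B6-2.2kb HepG2 cells. Following 23 hr at 37 C, cell viability was quantified by CellTiter-Fluor fluorescence intensity.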

[4] = biological target: Nuclear receptor subfamily 1 group I member 3 (Homo sapiens) (UniProt Q14994); assay: qHTS assay to identify small molecule antagonists of the constitutive androstane receptor (CAR) signaling pathway (AID 1224838); further: nearly all actives have a fitted effect of over 40% in size
Outline: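 Inhibition of CITCO-driven (50 nM final) CYP2B6 reporter expression is measured in HepG2 cells stably carrying hCAR. Fifteen compound concentrations are applied for 24 h at 37 C, followed by luciferase luminescence.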

[5] = biological target: Nuclear receptor subfamily 1 group I member 3 (Homo sapiens) (UniProt Q14994); assay: qHTS assay to identify small molecule agonists of the constitutive androstane receptor (CAR) signaling pathway (AID 1224839); further: nearly all actives have a fitted effect of over 15% in size
Outline: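 HepG2 cells stably co-transfected with hCAR and a CYP2B6-2.2kb luciferase reporter; compounds at 15 concentrations with 0.75 uM PK11195 present. After 24 hr at 37 C, luciferase read by ONE-Glo luminescence.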

[6] = qHTS assay to identify small molecule antagonists of the estrogen related receptor signaling pathway with the pleiotropic PPARgamma coactivator (PGC) from Tox21 10K library - cell viability counter screen (AID 1224840; active means well fitted cell-killing curve with a large enough effect in the repeat runs, not every such curve was filed as active; further: nearly all actives have a fitted effect of over 40% in size)
Outline: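 Readout: fluorescence intensity from CellTiter-Fluor after 30 min at 37 C/5% CO2. Preceded by 17.5 h treatment of PGC/ERR cells with DMSO-dissolved compounds, added 6 h post-seeding.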

[7] = qHTS assay to identify small molecule antagonists of the estrogen related receptor signaling pathway with the pleiotropic PPARgamma coactivator (PGC) from Tox21 10K library (AID 1224841; call rule not given here; further: actives are mostly falling curves and most rising ones were filed inactive; nearly all actives have a fitted effect of over 50% in size)
Outline: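 One-Glo luminescence, measured after half an hour at room temperature, quantified reporter output of PGC/ERR cells. These had been plated at 2,000 per well, incubated 6 h, dosed with compounds in DMSO, then kept 18 h at 37 C.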

[8] = qHTS assay to identify small molecule agonists of the estrogen related receptor signaling pathway with the pleiotropic PPARgamma coactivator (PGC) from Tox21 10K library (AID 1224842); further: nearly all actives have a fitted effect of over 15% in size
Outline: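 PGC/ERR reporter cell line, 2,000 cells per well, incubated 6 h at 37 C before 23 nL compound in DMSO was added. After 18 h at 37 C, One-Glo luminescence read following 30 min at room temperature.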

[9] = qHTS assay to identify small molecule agonists of the hypoxia (HIF-1) signaling pathway - cell viability counter screen (AID 1224844; calls by dose curve; further: nearly all actives have a fitted effect of over 50% in size)
Outline: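 In this counter screen, HRE-bla ME-180 cell viability after 17 hrs of compound exposure at 37C was read by CellTiter-Glo luminescence, multiplexed with the beta-lactamase reporter measurement.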

[10] = qHTS assay to identify small molecule agonists of H2AX (AID 1224845; active means well fitted activation curve with a large enough effect in the signal ratio in the repeat runs, not every such curve was filed as active; the % refers to the signal ratio)
Outline: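 Wild-type CHO-K1 cells, plated overnight, exposed 3hr at 37C to 15 concentrations (0.76% DMSO final). Lysed, then HTRF anti-pH2AX (S139) cryptate and anti-H2AX-d2 antibodies, 24 hr room temperature; 665/620 nm emission read.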

[11] = qHTS assay to identify small molecule agonists of the hypoxia (HIF-1) signaling pathway (AID 1224846; active means well fitted activation curve with a large enough effect in the signal ratio in the repeat runs, not every such curve was filed as active; the % refers to the signal ratio)
Outline: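 ME-180 HRE-bla reporter cells; compounds in DMSO, 17 h at 37C; read-out beta-lactamase via CCF4-AM FRET.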

[12] = qHTS assay to identify small molecule agonists of H2AX - cell viability counter screen (AID 1224847; calls by dose curve; further: top concentration of the series differs between compounds; nearly all actives have a fitted effect of over 30% in size)
Outline: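 CHO-K1 cells plated overnight at 37C, then exposed 3 h at 37C to compounds at 15 concentrations (0.76% DMSO final). Viability by CellTiter-Glo luminescence after 30 min at room temperature.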

[13] = qHTS assay to identify small molecule antagonists of the estrogen related receptor (ERR) signaling pathway from Tox21 library (AID 1224848); further: nearly all actives have a fitted effect of over 50% in size
Outline: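 Quantitative high-throughput format: ERR reporter cells (2,000/well) pre-incubated 6 h, treated 18 h at 37 C with compounds in DMSO alongside positive and negative controls, then read by ONE-Glo luminescence.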

[14] = qHTS assay to identify small molecule agonists of the estrogen related receptor (ERR) signaling pathway from Tox21 library (AID 1224849; calls by dose curve; further: nearly all actives have a fitted effect of over 15% in size); settings: ERR reporter cell line, ONE-Glo luciferase, 18 h; at 92.4 µM (top of the series) unless noted
Outline: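 Luciferase activity in ERR pathway reporter cells served as the agonist readout; exposure lasted 18 h at 37 C, with ONE-Glo detection after 30 min at room temperature.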

[15] = qHTS RealTime-Glo MT Cell Viability Assay in HepG2 cells - 24 hour (AID 1224867); further: nearly all actives have a fitted effect of over 50% in size
Outline: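 Tox21 10K library screened in qHTS format on HepG2 cells carrying RealTime-Glo reagents. Compounds were added after a 5 h preincubation, and the luminescent signal from continuous culture was measured repeatedly during 40 h treatment.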

[16] = qHTS RealTime-Glo MT Cell Viability Assay in HEK293 cells - 32 hour (AID 1224868)
Outline: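 Luminescence generated by NanoLuc from substrate produced by living HEK293 cells served as the viability signal. Each value reflects the reading at its stated time point during continuous 40 h compound exposure at 37 C.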

[17] = A CellTox Green Cytotoxicity Assay to monitor cytotoxicity in HEK293 cells - 0 hour (AID 1224869); further: nearly all actives have a fitted effect of over 50% in size
Outline: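 Real-time, in one plate: 600 HEK293 cells/well with dead-cell DNA dye, pinned compound after 5 h, 37 C incubation over 40 h; viable cells give no appreciable fluorescence.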

[18] = qHTS RealTime-Glo MT Cell Viability Assay in HepG2 cells - 40 hour (AID 1224870); further: nearly all actives have a fitted effect of over 50% in size
Outline: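 HepG2 cells (600/well) mixed with RealTime-Glo MT reagent, settled 5 h at 37 C/5% CO2 before compound addition. Nonlytic NanoLuc luminescence from viable-cell prosubstrate reduction read repeatedly during 40 h treatment at 37 C.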

[19] = biological target: Thyrotropin receptor (Homo sapiens) (UniProt P16473); assay: qHTS assay to identify small molecule agonists of the thyroid stimulating hormone receptor (TSHR) signaling pathway (AID 1224843; calls by dose curve; further: nearly all actives have a fitted effect of over 45% in size)
Outline: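 Agonist-mode screen: TSHR HEK293 cells received test chemicals for half an hour at room temperature, then HTRF cAMP detection reagents for one hour prior to fluorescence measurement. Each chemical ran as a 15-concentration series, triplicated.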
On the % scale 0 is the no-effect control and ±100 the full control effect.

Chain of Luciferin 4-monooxygenase (Photinus pyralis) (P08659 whole entry, looked up): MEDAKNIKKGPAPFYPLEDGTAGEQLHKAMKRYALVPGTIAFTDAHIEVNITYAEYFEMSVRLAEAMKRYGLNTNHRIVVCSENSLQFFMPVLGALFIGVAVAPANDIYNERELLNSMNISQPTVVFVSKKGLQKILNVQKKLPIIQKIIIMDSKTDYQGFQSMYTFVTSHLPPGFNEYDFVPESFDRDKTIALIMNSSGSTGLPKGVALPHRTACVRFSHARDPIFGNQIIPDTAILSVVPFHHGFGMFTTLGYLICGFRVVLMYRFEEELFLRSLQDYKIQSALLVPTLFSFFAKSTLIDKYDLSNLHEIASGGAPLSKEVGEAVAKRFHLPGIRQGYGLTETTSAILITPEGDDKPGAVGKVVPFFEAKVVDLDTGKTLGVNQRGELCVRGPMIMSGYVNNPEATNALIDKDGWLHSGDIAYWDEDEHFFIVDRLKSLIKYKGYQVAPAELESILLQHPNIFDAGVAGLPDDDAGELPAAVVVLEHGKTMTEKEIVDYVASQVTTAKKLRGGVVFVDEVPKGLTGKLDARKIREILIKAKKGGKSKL
Chain of Thyrotropin receptor (Homo sapiens) (P16473 whole entry, looked up): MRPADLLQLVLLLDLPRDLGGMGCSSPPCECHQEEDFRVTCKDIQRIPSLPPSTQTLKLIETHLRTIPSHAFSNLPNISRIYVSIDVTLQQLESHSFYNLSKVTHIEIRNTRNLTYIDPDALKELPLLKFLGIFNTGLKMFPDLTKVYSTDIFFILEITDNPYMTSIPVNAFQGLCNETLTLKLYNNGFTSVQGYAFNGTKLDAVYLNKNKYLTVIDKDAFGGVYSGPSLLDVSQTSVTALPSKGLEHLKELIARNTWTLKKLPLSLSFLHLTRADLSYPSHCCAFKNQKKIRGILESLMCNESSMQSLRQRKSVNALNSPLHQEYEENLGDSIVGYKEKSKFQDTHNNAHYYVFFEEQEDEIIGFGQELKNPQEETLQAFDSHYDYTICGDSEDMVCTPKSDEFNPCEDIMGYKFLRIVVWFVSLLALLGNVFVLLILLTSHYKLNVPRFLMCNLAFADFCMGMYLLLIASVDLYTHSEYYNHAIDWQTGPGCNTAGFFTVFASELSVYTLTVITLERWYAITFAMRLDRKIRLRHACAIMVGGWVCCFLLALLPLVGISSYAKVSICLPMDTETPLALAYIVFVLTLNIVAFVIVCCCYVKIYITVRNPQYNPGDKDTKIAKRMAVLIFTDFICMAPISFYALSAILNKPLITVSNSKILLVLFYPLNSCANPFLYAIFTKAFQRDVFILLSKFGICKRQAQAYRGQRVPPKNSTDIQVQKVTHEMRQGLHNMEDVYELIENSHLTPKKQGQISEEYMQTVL
Chain of Nuclear receptor subfamily 1 group I member 3 (Homo sapiens) (Q14994 whole entry, looked up): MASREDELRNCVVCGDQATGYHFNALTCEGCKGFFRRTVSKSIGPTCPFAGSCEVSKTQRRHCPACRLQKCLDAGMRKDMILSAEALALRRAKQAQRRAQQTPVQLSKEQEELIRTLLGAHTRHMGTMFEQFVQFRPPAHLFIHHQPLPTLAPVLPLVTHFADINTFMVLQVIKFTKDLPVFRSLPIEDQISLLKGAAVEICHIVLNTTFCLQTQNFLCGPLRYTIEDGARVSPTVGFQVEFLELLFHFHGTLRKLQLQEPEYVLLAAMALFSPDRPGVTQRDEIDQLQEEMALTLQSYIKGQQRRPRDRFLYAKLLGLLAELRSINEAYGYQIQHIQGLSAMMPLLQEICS

N#Cc1c(Cl)cccc1Cl
inactive: Potency [1] | Potency [2] | Potency [3] | Potency [4] | Potency [5] | Potency [6] | Potency [7] | outcome [8] | Potency [9] | Potency [10] | outcome [11] | Potency [12] | Potency [13] | activity change, positive = activation [14] 7.33% | Potency [15] | Potency [16] | Potency [17] | Potency [18]

O=NN1CCN(N=O)CC1
inactive: Potency [1] | Potency [2] | Potency [3] | Potency [4] | Potency [5] | Potency [6] | Potency [7] | outcome [8] | Potency [19] | Potency [9] | Potency [10] | outcome [11] | Potency [12] | Potency [13] | activity change, positive = activation [14] 3% | Potency [15] | Potency [16] | Potency [17] | Potency [18]

CCNc1nc(NC(C)C)nc(OC)n1
inactive: Potency [1] | Potency [2] | Potency [3] | Potency [6] | Potency [7] | outcome [8] | Potency [19] | Potency [10] | outcome [11] | Potency [12] | Potency [13] | activity change, positive = activation [14] -0.534% | Potency [15] | Potency [16] | Potency [17] | Potency [18]

O=C1c2ccccc2C(=O)c2ccccc21
inactive: viability change, negative = cytotoxic [1] 0.548% [at 19 µM] | activity change, negative = inhibition [2] 3.8% [at 23.6 µM] | activity change, negative = cytotoxicity [3] 4.8% [at 19 µM] | viability change, negative = cytotoxic [6] 4.21% [at 19 µM] | activity, negative = inhibition [7] 16.6% [at 19 µM] | activation [8] 5.32% [at 19 µM] | activation [19] -2.19% [at 19 µM] | activity change, negative = cytotoxicity [9] -0.0454% [at 15.8 µM] | activation [11] 0.0544% [at 15.8 µM] | activity change, negative = cytotoxicity [12] 8.07% [at 31.6 µM] | activity, negative = inhibition [13] 18.9% [at 19 µM] | activity change, positive = activation [14] 10.5% [at 19 µM] | activity change, negative = cytotoxic [16] 15.3% [at 15.8 µM] | cytotoxicity [17] 6.35% [at 15.8 µM] | activity change, negative = cytotoxic [18] 0.48% [at 15.8 µM]

O=C1OC(=O)C2C1C1(Cl)C(Cl)=C(Cl)C2(Cl)C1(Cl)Cl (stereo not drawn)
inactive: Potency [1] | Potency [2] | Potency [3] | Potency [4] | Potency [5] | Potency [6] | Potency [19] | Potency [10] | outcome [11] | Potency [12] | Potency [15] | Potency [16] | Potency [17] | Potency [18]

CCCCc1c(C)nc(NCC)[nH]c1=O
inactive: Potency [1] | Potency [2] | Potency [3] | Potency [4] | Potency [5] | Potency [6] | Potency [7] | outcome [8] | Potency [19] | Potency [10] | outcome [11] | Potency [12] | Potency [13] | activity change, positive = activation [14] 5.33% | Potency [17] | Potency [18]
